# Bioassay records: PubChem, University of Kansas High Throughput Screening Laboratory
# mHTT-CaM PPI inh: mutant huntingtin-calmodulin interaction inhibitors – biochemical, AlphaScreen, primary screen; AlphaScreen His-mHTT/GST-CaM binding, luminescence; P42858; 190,000 compounds, 3.6% hits; inhibition, % at 15 µM;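 also: 0% = both proteins with DMSO and 100% = one protein alone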
# Pf apPOL inh: Pf-apPOL inhibitors, biochemical, fluorescence; Plasmodium falciparum apicoplast DNA polymerase (apPOL); Recombinant Pf-apPOL, molecular beacon fluorescence, 1.5 h; inhibition, % at 10 µM; 210,000 compounds, 0.25% hits; AID 1794808, 2022
# An asterisk follows results filed as active; / = not tested or not shown. This is a sample that favours compounds with a hit; in the whole collection about 3.5% have one here. Rule as the data show it: active = inhibition above about 50%; inactive = the rest.
SMILES,mHTT-CaM PPI inh,Pf apPOL inh
COc1cccc(C(=O)NC(c2ccc([N+](=O)[O-])cc2)c2cc(Cl)c3cccnc3c2O)c1 (configuration not stated),20,-9
Cn1nc(COc2ccccc2)c2c1CCN(Cc1ccco1)C2,14,3
CCc1nc(-c2c(C)cc(C)nc2NC(=O)c2cc(C)ccc2C)no1,-2,-2
Cc1ccc(C2CC(c3ccccc3)=NN2C(=O)CCC(=O)O)cc1 (configuration not stated),6,5
Cc1nc2cc(-c3noc(-c4cccc(N(C)C)c4)n3)ccc2o1,-18,-1
COc1cc(/C=C2/N=C(c3cccc(F)c3)OC2=O)cc(OC)c1OC,4,-4
COc1ccc(S(=O)(=O)NCCC2CCN(C(=O)c3ccccc3)CC2)cc1,28,1
O=C1CSC(c2cn(-c3ccccc3)nc2-c2cc3ccccc3oc2=O)N1CC1CCCO1 (configuration not stated),58*,-4
CCCCOC(=O)Nc1ccc([N+](=O)[O-])cc1,0,2
COCc1c(Cl)c(Cl)c(COC)c(Cl)c1Cl,0,1
O=C(c1ccccc1)N1CCCC(c2ccnc(Nc3ccc(F)cc3)n2)C1 (configuration not stated),91*,-7
Cc1cc(C(=O)N2CC(c3nc4ccccc4[nH]3)C2)no1,-10,-2
Cc1ccc(NC(=O)C2CCCN(S(=O)(=O)c3ccc(Br)s3)C2)cc1F (configuration not stated),-5,2
CCN1c2cc(C)ccc2-n2cccc2C12CCN(C(=O)Nc1cc(F)ccc1F)CC2,51*,1
COc1ccc(N2COc3ccc(OC)cc3C2)cc1,53*,-2
Cc1ccc(C(=O)O)cc1-c1ccc(/C=C2/NC(=O)NC2=O)o1,15,0
Cc1ccc(CN2C(=O)CCc3c(C)nc(-c4ccccc4)nc32)o1,90*,20
CCCC(=O)NC(Cc1ccccc1)c1nnc(N2CCCC2)o1 (configuration not stated),-2,-1
Cc1ccccc1N1C(=O)NC(=O)/C(=C\c2cn(CC(=O)N3CCOCC3)c3ccccc23)C1=O,25,-11
O=C(O)c1cccc2c1NC(c1cccc(Br)c1)C1CC=CC21 (configuration not stated),92*,3
N=C1NC(=O)/C(=C\c2ccccc2OCc2ccccc2Cl)S1,17,0
Cc1ccc(NC(=O)C2CC(=O)N(CCc3c[nH]c4ccc(C)cc34)C2)c(C)c1 (configuration not stated),25,3
CCN(CC)c1ccc(N=C2C=CC(=O)c3ccccc32)c(C)c1,/,0
O=C(O)c1cc(-c2ccc(-c3c(-c4ccco4)noc3-c3ccccc3)cc2)nc2ccccc12,69*,74*
Cc1cc(C)cc(N2CCN(C(=O)c3cccc(F)c3)C(C)C2=O)c1 (configuration not stated),-5,-1
SMILES,mHTT-CaM PPI inh,Pf apPOL inh
COc1ccc(CNS(=O)(=O)c2cc(Br)cc3c2N(C(C)=O)CC3)cc1,5,-3
CCN(CC)c1ccc(C=NCCc2ccccc2)c(O)c1,80*,2
COC(=O)c1cnc2nc(C)ccc2c1Nc1ccc(C)c(F)c1,36,0
Cc1ccc(N2N=NC3C(=O)N(c4ccc(C)c(F)c4)C(=O)C32)cc1C (configuration not stated),28,3
COc1ccc(-c2[nH]n(-c3nc4ccccc4s3)c(=O)c2C=NCCN2CCOCC2)cc1,68*,2
O=C(CN1CCC2(CC1)N=C(c1cccc(Cl)c1)C(=O)N2)Nc1ccc(Cl)cc1,88*,3
O=C(SCc1cccc(C(F)(F)F)c1)c1ccc(Cl)c(Cl)c1,/,3
COc1cccc(Oc2coc3cc(OC(=O)C(C)C)ccc3c2=O)c1,31,-6
O=C(c1ccc(F)c(F)c1)N1CCCN(Cc2nc3ccc(Cl)cc3o2)CC1,60*,-7
CCc1ccc(NC(=O)c2cc3c(CO)cnc(C)c3oc2=Nc2ccc(OC)cc2OC)cc1,4,57*
Cc1ccc(SCCN2CCN(CCc3ccccc3)CCC2=O)cc1,34,-2
O=C1CC(c2ccco2)Sc2nc(-c3ccc(F)cc3)nn21 (configuration not stated),100*,-8
